From ChEMBL document CHEMBL1201862, “PubChem BioAssay data set” (2004) come the findings set out here.

Structures are written as SMILES. Among all 400,000 compounds or so, about 2,100 (0.53%) were called active. About 14% were inconclusive and are not listed. This is one part of a sample in which actives are shown more often than they occur. No rule for the calls is given here.

Sequence of Ataxin-2 (Homo sapiens) (Q99700 whole entry): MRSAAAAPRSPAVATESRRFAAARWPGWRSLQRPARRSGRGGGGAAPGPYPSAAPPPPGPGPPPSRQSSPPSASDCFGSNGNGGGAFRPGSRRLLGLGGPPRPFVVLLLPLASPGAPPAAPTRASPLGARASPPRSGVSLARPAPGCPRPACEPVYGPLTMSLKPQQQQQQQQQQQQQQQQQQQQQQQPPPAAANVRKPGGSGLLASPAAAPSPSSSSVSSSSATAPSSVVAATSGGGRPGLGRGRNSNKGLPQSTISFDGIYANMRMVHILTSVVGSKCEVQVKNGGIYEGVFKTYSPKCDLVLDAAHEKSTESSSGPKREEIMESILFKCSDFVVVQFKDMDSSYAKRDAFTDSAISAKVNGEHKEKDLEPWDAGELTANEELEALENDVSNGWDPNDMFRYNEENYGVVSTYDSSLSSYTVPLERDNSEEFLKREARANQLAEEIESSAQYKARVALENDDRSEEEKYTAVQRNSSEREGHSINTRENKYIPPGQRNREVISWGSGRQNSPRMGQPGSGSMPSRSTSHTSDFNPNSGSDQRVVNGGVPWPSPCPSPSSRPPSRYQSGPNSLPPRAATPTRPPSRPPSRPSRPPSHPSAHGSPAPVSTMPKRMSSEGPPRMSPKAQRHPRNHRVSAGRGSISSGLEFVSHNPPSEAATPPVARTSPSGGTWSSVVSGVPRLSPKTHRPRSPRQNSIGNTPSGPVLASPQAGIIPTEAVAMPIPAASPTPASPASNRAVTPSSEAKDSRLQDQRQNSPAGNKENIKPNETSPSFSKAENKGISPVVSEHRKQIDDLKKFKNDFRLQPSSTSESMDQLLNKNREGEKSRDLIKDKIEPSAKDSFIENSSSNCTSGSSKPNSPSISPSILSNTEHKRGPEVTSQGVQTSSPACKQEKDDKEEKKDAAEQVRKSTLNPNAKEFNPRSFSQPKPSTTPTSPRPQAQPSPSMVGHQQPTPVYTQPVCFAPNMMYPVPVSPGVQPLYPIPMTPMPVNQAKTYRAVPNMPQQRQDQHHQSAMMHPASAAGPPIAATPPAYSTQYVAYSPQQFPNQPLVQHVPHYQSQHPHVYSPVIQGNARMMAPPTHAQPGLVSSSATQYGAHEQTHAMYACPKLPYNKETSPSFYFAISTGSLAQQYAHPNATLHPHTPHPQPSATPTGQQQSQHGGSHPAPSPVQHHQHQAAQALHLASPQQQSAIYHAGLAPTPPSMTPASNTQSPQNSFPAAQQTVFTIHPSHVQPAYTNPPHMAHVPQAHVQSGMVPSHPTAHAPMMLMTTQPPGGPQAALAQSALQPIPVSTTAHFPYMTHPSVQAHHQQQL

The experiment addresses Ataxin-2 (Homo sapiens) (UniProt Q99700). As to the kind of experiment: qHTS for Inhibitors of ATXN expression. In kind it is functional. (In general: qHTS replaces the single test concentration by a dilution series.)
Take `COc1ccccc1CCNC(=O)C(=O)NCC1OCCN1S(=O)(=O)c1ccc([N+](=O)[O-])cc1` (centres undefined): the Potency entry is “inactive”. The figure for `[O-][n+]1onc2c1CCc1nnc(-c3ccccc3)cc1-2` is 39.8 µM (active).

Turning to `CC(=O)c1cn(Cc2ccccc2)c(=O)n(Cc2ccc(F)cc2)c1=O`, the Potency entry was “inactive”. The entry for `COC(=O)c1sc2nc3c(c(-c4cccs4)c2c1N)CCCC3` is “inactive”; for `CC1CCN(S(=O)(=O)N2CCN(C(=O)c3ccc4c(c3)OCO4)CC2)CC1` it is “inactive”; for `COc1ccc2nc(-c3ccccc3)cc(C(=O)N3CCC3)c2c1` it is “inactive”. The entry for `COc1ccc(-c2cc(-c3nnc(COC(=O)c4ccncc4)o3)c3ccccc3n2)cc1OC` is “inactive”.

For `Cc1[nH]n(-c2ccccc2)c(=O)c1N=Nc1c(O)cc(S(=O)(=O)N(C)C)c2ccccc12`, the Potency is 4.47 µM (active). In the case of `N#Cc1c(C(F)(F)F)cc(O)n2c1nc1ccccc12`, the Potency entry was “inactive”. The entry for `COc1ccc(NC(=O)Cn2nc(C(=O)O)c3ccccc3c2=O)cc1Cl` is “inactive”; for `CCOC(=O)COc1ccccc1/C=C\[N+](=O)[O-]` it is 6.31 µM (active); for `O=[N+]([O-])c1ccc(C2(O)C[N+](c3ccccc3)=C3SCCN32)cc1` (centres undefined) it is “inactive”.

As for `O=C(Nc1nc2n(n1)C(c1ccc(Cl)cc1)C=C(c1ccccc1)N2)c1ccco1` (centres undefined), the Potency entry was “inactive”. The entry for `Cc1ccccc1CN(C)C1CCN(C)CC1` is “inactive”. The entry for `CC(C)CN(CC(C)C)S(=O)(=O)c1ccc(C(=O)Nc2sc3c(c2C(N)=O)CCN(C(C)C)C3)cc1` is “inactive”; for `O=[N+]([O-])c1ccc(-c2nc(-c3ccncc3)no2)cc1` it is “inactive”; for `O=C(NCC1CCN(C(=O)c2ccc([N+](=O)[O-])cc2)CC1)c1ccc([N+](=O)[O-])cc1` it is “inactive”. The entry for `NS(=O)(=O)c1ccc(S(=O)(=O)c2ccccc2)nc1` is “inactive”; for `NC(=O)C[n+]1ccc(C=NO)cc1` it is “inactive”; for `Cc1nc2nc(SCc3ccccc3)nn2c(O)c1CCC(C)C` it is “inactive”.

`Cc1ccc(Cl)c(OCCCCN(C)Cc2ccccc2)c1`: the Potency is 28.2 µM (active).

Regarding `O=c1cc(N2CCCCC2)c(-c2ccccc2)nn1Cc1ccccc1`, the Potency result is “inactive”. The entry for `C(=N\Nc1nc(-c2cccnc2)nc2ccccc12)/c1ccccc1` is “inactive”. Take `O=C(CCl)N(Cc1cccc([N+](=O)[O-])c1)c1cccc(Cl)c1`: the Potency was 2.67 µM (active). `Cn1c(=O)c2c(nc(Oc3cccc(Br)c3)n2C)n(C)c1=O`: the Potency result is “inactive”.

Consider `COc1ccccc1-c1cc(C(F)(F)F)nc(S(=O)(=O)CCCC(=O)Nc2cc(C)on2)n1`, for which the Potency is 14.1 µM (active). The entry for `Cc1cc(NC(=O)CCC(=O)N(CC(=O)NC2CCCC2)Cc2ccccc2Cl)no1` is “inactive”; for `COc1ccc(S(=O)(=O)NCC2CCCN(C(=O)c3cccnc3)C2)cc1` (centres undefined) it is “inactive”. The figure for `N#C/C(=N\Nc1ccc(Cl)c(Cl)c1)C(=O)C1CC1` is 25.1 µM (active). The entry for `Cc1csc(NC(=O)c2sc3nc(-c4cccs4)ccc3c2N)n1` is “inactive”. Take `O=S(=O)(c1ccc(Cl)cc1)N(Cc1cccnc1)Cc1cc2ccccc2nc1O`: the Potency was 25.1 µM (active). For the molecule `Cc1cccc(C2=NN(c3ccc(Br)cc3)[C@@H](C(=O)N3CCOC3=O)[C@@H]2c2ccccc2)c1`, the Potency result is “inactive”. Regarding `Cc1ccccc1NC(=O)c1cc2c(=O)n3cccc(C)c3nc2s1`, the Potency result is “inactive”. The figure for `O=C(Nc1ccc(-c2csc(Nc3cccc(C(F)(F)F)c3)n2)cc1)c1cccc(C(F)(F)F)c1` is 20 µM (active). The entry for `CCCc1cc(=O)oc2cc(O[C@@H]3O[C@H](CO)[C@@H](O)[C@H](O)[C@H]3O)ccc12` is “inactive”; for `O=C(O)C1Sc2nc(O)sc2C2c3ccc(O)cc3OC(=O)C12` (centres undefined) it is “inactive”.

Consider `N#CCCn1nc(-c2ccc(Br)cc2)cc1Nc1ccccc1NC(=O)C(F)(F)F`, for which the Potency entry was “inactive”.

Take `CCCn1c(=N)c(C#N)cc2c(=O)n3ccccc3nc21`: the Potency result was “inactive”.

With `O=S(=O)(CCN1C=CC(C(F)(F)F)=NCC1)c1ccc(Cl)cc1Cl`, the Potency result is “inactive”. The entry for `Cn1ncc(C#N)c1/N=C/N(Cc1ccccc1)Cc1ccccc1` is “inactive”. The entry for `COc1ccc2nc(S)cc(C)c2c1` is “inactive”; for `CCc1nc(Nc2cccc(OC)c2)c2oc3ccccc3c2n1` it is “inactive”; for `COc1ccccc1NC(=O)Nc1nc(C(N)Cc2ccc(C(F)(F)F)cc2)cs1` (centres undefined) it is 39.8 µM (active). The entry for `CCC(CC)COC(=O)C1=C(C)NC(=O)NC1c1ccc([N+](=O)[O-])cc1` (centres undefined) is “inactive”; for `COc1ccc(-n2c(NC(=O)c3ccco3)c(C#N)c3nc4ccccc4nc32)cc1` it is “inactive”; for `CC(C)=CCc1cc([C@@H]2COc3c(ccc4c3C=CC(C)(C)O4)C2)c(O)cc1O` it is 35.5 µM (active). As to `Cc1ccc(OCCNC(=O)c2ccccc2F)cc1`, the Potency entry was “inactive”. For the molecule `CCc1cccc(CC)c1N1C(=O)C2=C(SCCCS2)C1=O`, the Potency entry was “inactive”. The entry for `COc1ccc(N2CCN(C(=O)[C@H](C)NC(=O)c3ccccc3Cl)CC2)cc1` is “inactive”; for `CN(C)CCOCCOc1ccc(Cl)c2ccccc12` it is “inactive”. The entry for `CCOC(=O)c1cc2c(=O)n3ccccc3nc2n(Cc2ccco2)/c1=N/C(=O)c1ccccc1OC` is “inactive”; for `CCN1C(=O)CC(C(C)C)N(C2CCCC2)c2nc(Nc3ccc(C(=O)NC4CCN(C)CC4)cc3OC)ncc21` (centres undefined) it is 22.4 µM (active).

With `CCN(CC)c1cc(C)c2cc(NC(=O)c3cccc(OC)c3)ccc2n1`, the Potency was 39.8 µM (active). The entry for `COc1ccccc1N1N=C(c2cccs2)CC1c1ccccc1` (centres undefined) is “inactive”; for `CCc1cc(=O)oc2c(CN3CCN(C)CC3)c(O)c(Cl)cc12` it is “inactive”; for `O=C(OCCC12CC3CC(CC(C3)C1)C2)c1ccc(NCc2cc(O)ccc2O)cc1` it is 10 µM (active). For `CCN(c1ccc(OCC(=O)OCC(=O)Nc2ccc(F)c(F)c2F)cc1)S(=O)(=O)c1ccccc1`, the Potency entry is “inactive”.

Take `O=C(CC(=O)N/N=C/c1ccc(C(=O)O)cc1)NCCc1ccccc1`: the Potency result is “inactive”. The figure for `O=C(Cn1ncc(Cl)c(Cl)c1=O)c1ccc2c(c1)OCCO2` is 42.3 µM (active); for `Cc1ccccc1C(=O)NCCCNC(=O)c1ccco1` it is “inactive”; for `Cc1ccc(-c2[nH]ncc2/C=N/n2c(COc3ccccc3)nc3ccccc3c2=O)cc1` it is 39.8 µM (active).

Turning to `CS(=O)(=O)c1nc(-c2ccccc2)cc(C(F)(F)F)n1`, the Potency is 35.5 µM (active). The entry for `Cc1ccc(NC(=O)C2CCCN2c2nn3c(=O)cc(C)nc3s2)cc1` (centres undefined) is “inactive”; for `Cc1cc(C(=O)N/N=C/c2cc(Br)cc(Br)c2OC(=O)c2cccc(F)c2)[nH]n1` it is “inactive”.
